The panel holds about 83,000 compounds, 20% with a hit somewhere; the sample as a whole holds those more often.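 Percent growth is the endpoint: 0 to 100 indicates growth inhibition (40 means 60% inhibition), 0 means no net growth, and negative values indicate cell death.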 Unmarked numbers belong to inactive results. The source made the active and inactive calls.
These molecules were tested on MCF7 breast (assay: NCI-60 one-dose screen, 48 h (100 = growth as untreated, 0 = no growth, -100 = all killed)). Conditions: 10 µM.
Method: Growth inhibition of the MCF7 human tumor cell line is measured as a screen for anti-cancer activity. Cells are grown in 96 well plates and exposed to the test compound for 48 hours. Compounds are tested at a single concentration, which is 10^-5 M for most compounds. The reported endpoint is percent growth (GI% or GIPRCNT), where numbers from 0 - 100% represent growth inhibition, and numbers from -100% - 0 represent cell death. For example, a value of 40 represents 60% growth inhibition. A value of 0 means no net growth occurred over the course of the experiment. A value of -40 indicates 40% of cells at the beginning of the experiment died by the end of the experiment. A value of -100 means all cells are dead at the end of the experiment.
NCI-60 Human Tumor Cell Lines Screen was performed using the standard one-dose NCI protocol, which is described in more detail at https://dtp.cancer.gov/discovery_development/nci-60/default.htm.
Compounds with GIPRCNT values below 10 were considered active. Activity score was based on GIPRCNT using the following formula: […]
Score is 0 for GIPRCNT values of 100 or above, 50 for GIPRCNT values of 0, and 100 for GIPRCNT values of -100.
In the case of COc1ccc(CN2CCC(N3CCCC3=O)c3cc(Cl)ccc32)cc1 (stereo not given), the growth is reported as 100%. In the case of COc1cc(CNc2ccccc2C(=O)N2CCN(C(=O)c3cc(-c4cc(OC)c(OC)c(OC)c4)n4nc(-c5ccccc5)cc4n3)CC2)cc(OC)c1OC, the growth is reported as 6.61% (active). COc1ccc(-c2ccc(-c3ccc(C(=N)N)cn3)o2)cc1 gave a growth of 47.3%. With CCOC1(OCC)OC(c2ccccc2)=C(C#N)C(/C=C\c2ccccc2)C1(OCC)OCC (stereo not given) the growth was 77.4%. In the case of CN(C)CCCn1c(=O)c2ccccc2c2cnc3[nH]ccc3c21, the growth is reported as 1.25% (active). With O=C1/C(=C\c2ccccc2)CN(C(=O)c2ccccc2)C/C1=C\c1ccccc1 the growth was -36.9% (active). O=C(NN1C(=O)CSC1c1ccc(Cl)cc1)c1cccnc1 (stereo not given) gave a growth of 111%. Work on Cc1cccc(NC2=C(C#N)C(=O)NC3(CCCC3)S2)c1 yielded a growth of 89.8%. C[C@]12CC[C@@H]3c4ccc(O)cc4C[C@@H](O)[C@H]3[C@@H]1CC[C@@H]2O was tested, and the growth was 115%. Cc1nc2ccccc2c(N)c1-c1cc(C)c2c(C)nc3ccccc3c2n1 was tested, and the growth was 31.2%. Molecule O=[N+]([O-])c1ccc(Oc2cccnc2)c([N+](=O)[O-])c1 has a growth of 46.7%. CC1=C(N2CCOCC2)C(N2CCOCC2)=C(C)C(=O)C1=O showed a growth of 92.5%. In the case of COc1ccc(-c2nc(-c3nc4cc(Cl)c(F)cc4[nH]3)c3ccccn23)cc1, the growth is reported as 58.1%. Molecule Nc1c(C(=O)Nc2cccc(F)c2)sc2nc3c(cc12)C(=O)CCC3 has a growth of 11.9%. Work on COc1ccc2c(c1)N(CCO)C1=C(C(=O)OC1)C2c1cc(OC)c(OC)c(OC)c1 (stereo not given) yielded a growth of 19.3%. C[N+](C)(C)c1ncnc2nc[nH]c12 showed a growth of 90.8%. In the case of COc1cc(C(=O)/C=C/c2cc(-c3cc(OC)c(OC)c(OC)c3)n[nH]2)cc(OC)c1OC, the growth is reported as 3.65% (active). In the case of COc1cccc(NC(=O)c2sc3nc4c(cc3c2N)C(O)CCC4)c1 (stereo not given), the growth is reported as 15.5%. COc1ccc(-c2nn(-c3cccc(NC(=O)c4ccc5c(c4)OCCO5)c3)cc2-c2ccncc2)cc1Cl was tested, and the growth was 2.05% (active). For O=c1oc2cc(OS(=O)(=O)c3ccccc3)ccc2c2c1CCCCC2, the growth was 49.7%. In the case of COc1ccc(-c2cc(/C=C3\C(=O)Nc4ccc(OC)cc43)[nH]n2)cc1, the growth is reported as 7.36% (active). Cc1ccc(CC#N)cc1C showed a growth of 104%. With Fc1ccc2nc(-c3nc(-c4ccccc4)n4ccccc34)[nH]c2c1 the growth was -12.6% (active). COc1ccc2nc3cc(Cl)ccc3c(NCCNCC(C)O)c2c1 (stereo not given) gave a growth of 10.5%. COc1ccc2c(c1)O/C(=C\c1ccc([N+](=O)[O-])o1)C2=O was tested, and the growth was 2.06% (active). CN(C)c1ccc(Cc2ccc(N(C)C)cc2Cl)c(Cl)c1 gave a growth of 111%. CC(C)(C)c1ccc(N2CSC(=S)N(c3ccc(C(C)(C)C)cc3)C2)cc1 showed a growth of 91.7%. For CSc1cc(SC)ncn1, the growth was 97.8%. N=C(N)c1ccc(-c2ccc(-c3cccs3)o2)cc1 was tested, and the growth was 3.09% (active). In the case of C/C(=N\Nc1nc2ccccc2s1)c1ccncn1, the growth is reported as 4.99% (active). Nc1ncn([C@@H]2O[C@H](CO)[C@@H](O)[C@H]2O)c(=O)n1 gave a growth of 23.5%. Work on COc1ccc(-n2c(SCc3cc(OC)c(OC)c(OC)c3)nc3ccc(C)cc3c2=O)cc1 yielded a growth of 24.8%. In the case of CCCCCCCCN(CCCCCCCC)CCCCCCCCCN1CCCc2cc(OC)ccc21, the growth is reported as 96%. With Cc1cc(N(CCCNc2ccnc3cc(Cl)ccc23)Cc2ccc3c(c2)OCO3)nc(N2CCCCC2)n1 the growth was -14.3% (active). With CC1(C)OC2=C(CC1Br)C(=O)C(=O)c1ccccc12 (stereo not given) the growth was -66.3% (active). N#CSCC1CC(O)(c2ccccc2)CC(c2ccc(Cl)cc2)O1 (stereo not given) showed a growth of 14.7%. CC(=O)[C@H]1CC[C@H]2[C@@H]3CCC4=CC(=O)C=C[C@]4(C)[C@H]3CC[C@]12C showed a growth of 97.9%. With N=C(N)c1ccc(-c2ccc(-c3ccco3)o2)cc1 the growth was 42.8%. COc1cc([C@@H]2c3cc4c(cc3C(Br)[C@H]3COC(=O)[C@H]23)OCO4)cc(OC)c1OC (stereo not given in full) was tested, and the growth was -10.4% (active). In the case of COc1cc2c(cc1OCCCN1CCN(c3ncnc4ccccc34)CC1)N=CC1CCCN1C2=O (stereo not given), the growth is reported as -17.4% (active).

Source: PubChem BioAssay (NCI)
